Among all 5,500 compounds or so, about 2,000 (36%) were called active. Roughly 18% stayed inconclusive and do not appear here. No stated cut-off is given here; in the data, active means normalized growth mostly below about 0.91 (no sharp cut-off); inconclusive means no clear call, values can overlap the other calls; inactive means mostly above about 0.92. This is one part of the list.
Assay: chemical genetic growth profiling, strain panel (AID 1159580);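 further: tested at 20 µM; growth read once vehicle control cultures reached saturation at 30 °C; 1 = growth at the plate median or of vehicle wells; lower values mean less growth of the strain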
Settings: growth OD

Measured: normalized growth

CS(=O)(=O)c1ccc(C2=C(c3ccccc3)C(=O)OC2)cc1
inactive: S. cerevisiae deletion strains, locus YJR066W, strain TOR1, hits give low values 0.97 | S. cerevisiae deletion strains, locus YJR075W, strain HOC1, hits give low values 0.992 | S. cerevisiae deletion strains, locus YKL009W, strain mrt4, hits give low values 0.949 | S. cerevisiae deletion strains, locus YKL068W, hits give low values 0.983 | S. cerevisiae deletion strains, locus YKL085W, strain MDH1 (second series), hits give low values 0.979 | S. cerevisiae deletion strains, locus YKL085W, strain MDH1, hits give low values 0.979 | S. cerevisiae deletion strains, locus YKL160W, strain elf1, hits give low values 0.988 | S. cerevisiae deletion strains, locus YKL190W, strain CNB1, hits give low values 0.98 | S. cerevisiae deletion strains, locus YKR001C, strain vps1, hits give low values 0.987 | S. cerevisiae deletion strains, locus YKR026C, strain gcn3, hits give low values 0.983 | S. cerevisiae deletion strains, locus YKR091W, strain srl3, hits give low values 0.961 | S. cerevisiae deletion strains, locus YLL001W, strain dnm1, hits give low values 0.999 | S. cerevisiae deletion strains, locus YLL026W, hits give low values 0.985 | S. cerevisiae deletion strains, locus YLL041C, strain sdh2, hits give low values 0.994 | S. cerevisiae deletion strains, locus YLR027C, strain aat2, hits give low values 0.978 | S. cerevisiae deletion strains, locus YLR039C, strain RIC1, hits give low values 0.951 | S. cerevisiae deletion strains, locus YLR058C, strain SHM2, hits give low values 1 | S. cerevisiae deletion strains, locus YLR102C, strain apc9, hits give low values 0.992 | S. cerevisiae deletion strains, locus YLR113W, strain HOG1, hits give low values 1.01 | S. cerevisiae deletion strains, locus YLR221C, strain rsa3, hits give low values 0.974 | S. cerevisiae deletion strains, locus YLR258W, strain gsy2, hits give low values 0.988 | S. cerevisiae deletion strains, locus YLR262C, strain YPT6 (second series), hits give low values 0.96 | S. cerevisiae deletion strains, locus YLR262C, strain YPT6, hits give low values 0.965 | S. cerevisiae deletion strains, locus YLR268W, strain sec22, hits give low values 0.971 | S. cerevisiae deletion strains, locus YLR320W, strain mms22, hits give low values 0.991 | S. cerevisiae deletion strains, locus YLR330W, strain CHS5, hits give low values 0.986 | S. cerevisiae deletion strains, locus YLR342W, strain FKS1 (second series), hits give low values 1.01 | S. cerevisiae deletion strains, locus YLR342W, strain FKS1, hits give low values 0.966 | S. cerevisiae deletion strains, locus YLR357W, strain rsc2, hits give low values 0.955 | S. cerevisiae deletion strains, locus YLR370C, strain arc18, hits give low values 0.971 | S. cerevisiae deletion strains, locus YLR371W, strain rom2, hits give low values 0.981 | S. cerevisiae deletion strains, locus YLR384C, strain iki3, hits give low values 0.992 | S. cerevisiae deletion strains, locus YLR418C, strain cdc73, hits give low values 0.987 | S. cerevisiae deletion strains, locus YML016C, strain PPZ1, hits give low values 1 | S. cerevisiae deletion strains, locus YML032C, strain rad52, hits give low values 0.97 | S. cerevisiae deletion strains, locus YML120C, strain ndi1, hits give low values 0.959 | S. cerevisiae deletion strains, locus YML124C, strain tub3, hits give low values 0.989 | S. cerevisiae deletion strains, locus YMR058W, strain fet3, hits give low values 0.978 | S. cerevisiae deletion strains, locus YMR078C, strain ctf18, hits give low values 0.985 | S. cerevisiae deletion strains, locus YMR125W, strain sto1, hits give low values 0.961 | S. cerevisiae deletion strains, locus YMR129W, hits give low values 0.988 | S. cerevisiae deletion strains, locus YMR205C, strain PFK2, hits give low values 0.986 | S. cerevisiae deletion strains, locus YMR223W, strain ubp8, hits give low values 0.982 | S. cerevisiae deletion strains, locus YMR231W, strain pep5, hits give low values 0.992 | S. cerevisiae deletion strains, locus YMR263W, strain SAP30, hits give low values 0.958 | S. cerevisiae deletion strains, locus YMR307W, strain GAS1, hits give low values 0.998 | S. cerevisiae deletion strains, locus YNL067W, strain RPL9B, hits give low values 0.953 | S. cerevisiae deletion strains, locus YNL071W, strain lat1, hits give low values 0.979 | S. cerevisiae deletion strains, locus YNL128W, strain TEP1, hits give low values 0.985 | S. cerevisiae deletion strains, locus YNL153C, strain GIM3, hits give low values 0.994 | S. cerevisiae deletion strains, locus YNL183C, strain NPR1, hits give low values 0.984 | S. cerevisiae deletion strains, locus YNL209W, strain ssb2, hits give low values 0.951 | S. cerevisiae deletion strains, locus YNL233W, strain BNI4, hits give low values 0.992 | S. cerevisiae deletion strains, locus YNL248C, strain rpa49, hits give low values 0.965 | S. cerevisiae deletion strains, locus YNL250W, strain rad50, hits give low values 0.995 | S. cerevisiae deletion strains, locus YNL271C, strain bni1, hits give low values 0.971 | S. cerevisiae deletion strains, locus YNL298W, strain CLA4, hits give low values 0.99 | S. cerevisiae deletion strains, locus YNL307C, strain MCK1, hits give low values 0.986 | S. cerevisiae deletion strains, locus YNL322C, strain KRE1 (second series), hits give low values 0.97 | S. cerevisiae deletion strains, locus YNL322C, strain KRE1, hits give low values 0.994 | S. cerevisiae deletion strains, locus YNR049C, strain mso1, hits give low values 0.964 | S. cerevisiae deletion strains, locus YNR052C, strain pop2, hits give low values 0.975 | S. cerevisiae deletion strains, locus YOL006C, strain TOP1, hits give low values 0.91 | S. cerevisiae deletion strains, locus YOL012C, strain htz1 1.22 | S. cerevisiae deletion strains, locus YOL147C, strain pex11, hits give low values 0.995 | S. cerevisiae deletion strains, locus YOR001W, strain rrp6, hits give low values 0.979 | S. cerevisiae deletion strains, locus YOR061W, strain CKA2, hits give low values 1 | S. cerevisiae deletion strains, locus YOR069W, strain VPS5, hits give low values 1 | S. cerevisiae deletion strains, locus YOR070C, strain gyp1, hits give low values 0.977 | S. cerevisiae deletion strains, locus YOR080W, strain dia2, hits give low values 0.962 | S. cerevisiae deletion strains, locus YOR083W, strain WHI5, hits give low values 0.975 | S. cerevisiae deletion strains, locus YOR106W, strain vam3, hits give low values 0.968 | S. cerevisiae deletion strains, locus YOR136W, strain idh2, hits give low values 0.992 | S. cerevisiae deletion strains, locus YOR144C, strain elg1, hits give low values 0.975 | S. cerevisiae deletion strains, locus YOR184W, strain ser1, hits give low values 0.975 | S. cerevisiae deletion strains, locus YOR231W, strain MKK1, hits give low values 1.03 | S. cerevisiae deletion strains, locus YOR265W, strain rbl2, hits give low values 0.973 | S. cerevisiae deletion strains, locus YOR270C, strain vph1, hits give low values 0.933 | S. cerevisiae deletion strains, locus YOR290C, strain snf2, hits give low values 0.972 | S. cerevisiae deletion strains, locus YOR316C, strain cot1, hits give low values 0.987 | S. cerevisiae deletion strains, locus YPL051W, strain arl3, hits give low values 0.986 | S. cerevisiae deletion strains, locus YPL055C, strain LGE1, hits give low values 0.957 | S. cerevisiae deletion strains, locus YPL078C, strain atp4, hits give low values 0.986 | S. cerevisiae deletion strains, locus YPL106C, strain sse1, hits give low values 0.942 | S. cerevisiae deletion strains, locus YPL240C, strain hsp82, hits give low values 0.969 | S. cerevisiae deletion strains, locus YPL241C, strain CIN2, hits give low values 0.994 | S. cerevisiae deletion strains, locus YPL256C, strain CLN2, hits give low values 1.06 | S. cerevisiae deletion strains, locus YPR141C, strain kar3, hits give low values 0.98 | S. cerevisiae deletion strains, locus YPR163C, strain tif3, hits give low values 0.989 | S. cerevisiae deletion strains, locus YPR167C, strain met16, hits give low values 0.978 | S. cerevisiae deletion strains, strain wtn01, hits give low values 0.985 | S. cerevisiae strains, strain wild type, hits give low values 0.989

From PubChem BioAssay AID1159580 (chemical genetic matrix, 2015)
